Sfp PPTase inh – blocks B. subtilis Sfp PPTase activity; Q9F4F7; Biochemical Sfp PPTase activity, qHTS; Potency, µM, without a hit: largest response in the series, negative = inhibition, hits mostly inhibitors; actives 3.5% (n = 310,000);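 note: the enzyme is Sfp with the accession as filed and its product quenches rhodamine fluorescence; 0% = enzyme reaction without inhibitor and -100% = no enzyme wells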
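With Hepes-Na pH 7.6 buffer containing 10 mM MgCl2, Sfp (15 nM) modified BHQ-2-YbbR (12.5 uM) using rhodamine-CoA (5 uM). Two reads 30 minutes apart at 525/598 nm yielded each well's rate.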
IDH1 R132H inh – blocks human mutant IDH1 R132H enzyme; O75874; IDH1-R132H enzyme, NADPH consumption, diaphorase/resazurin fluorescence; AID 602179; Potency, µM (series often up to 76.6 µM), for inactives: at the highest dose activity change, negative = inhibition, usual class: inhibitors; actives 0.093% (n = 390,000); note: nearly all actives have a fitted effect of over 65% in size
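IDH1-R132H (0.5 ug/mL) preincubated 30 min with compound, then NADPH (0.016 mM) and alpha-KG (2 mM) added; 80 min at RT, pH 7.5. Remaining NADPH coupled via diaphorase/resazurin to fluorescence (540/590 nm); concentration-response curves normalized to no-enzyme control.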
PLK1 PBD inh – blocks phosphopeptide binding to human PLK1 polo-box domain; P53350; Plk1 PBD binding of FITC phosphopeptide, fluorescence polarization; Potency, µM, for the others: max response, negative = inhibition, hits mostly inhibitors; actives 2.8% (n = 360,000); note: series mostly up to about 57 µM; nearly all actives have a fitted effect of over 65% in size
Target sequence (P53350 whole entry, looked up, the tested form may be a part): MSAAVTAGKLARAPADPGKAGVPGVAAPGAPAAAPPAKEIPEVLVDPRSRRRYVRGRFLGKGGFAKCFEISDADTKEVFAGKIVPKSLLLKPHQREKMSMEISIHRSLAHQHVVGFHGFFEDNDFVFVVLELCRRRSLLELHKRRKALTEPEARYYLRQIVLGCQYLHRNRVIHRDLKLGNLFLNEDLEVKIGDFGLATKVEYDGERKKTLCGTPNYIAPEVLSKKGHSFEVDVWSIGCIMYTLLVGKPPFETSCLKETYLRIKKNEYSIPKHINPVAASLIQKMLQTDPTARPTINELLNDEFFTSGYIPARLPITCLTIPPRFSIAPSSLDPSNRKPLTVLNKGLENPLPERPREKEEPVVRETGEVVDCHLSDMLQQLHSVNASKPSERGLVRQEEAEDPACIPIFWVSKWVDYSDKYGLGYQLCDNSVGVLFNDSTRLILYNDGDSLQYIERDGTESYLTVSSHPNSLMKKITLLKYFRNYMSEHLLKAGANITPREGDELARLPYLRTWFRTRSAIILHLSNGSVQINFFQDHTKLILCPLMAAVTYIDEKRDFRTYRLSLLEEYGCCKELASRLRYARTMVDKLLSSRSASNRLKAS
TrxR1 inh – rat TrxR1 inhibition; O89049; Potency, µM (top dose mostly 114 µM), inactives show top-dose activity change, negative = inhibition, usual class: inhibitors; actives 1% (n = 390,000); recombinant rTrxR1, NADPH fluorescence consumption, selenite substrate; note: nearly all actives have a fitted effect of over 65% in size
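Rat TrxR1 (90 nM in the dispensed reagent) was pre-reduced with 400 uM NADPH for 5 min at room temperature, then incubated with compound for 15 min. After 400 uM selenite was added, NADPH fluorescence (Ex 340/Em 450 nm) was followed for 8 min.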
TrxR1 substrate – substrates of rat thioredoxin reductase 1; O89049; purified TrxR1 substrate turnover, NADPH consumption readout; Potency, µM (doses to about 114 µM), for inactives: top-dose activity change, negative = substrate turnover; actives 0.01% (n = 390,000); AID 588456; note: nearly all actives have a fitted effect of over 50% in size
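Rat TrxR1, dispensed at 90 nM, was prereduced with 400 uM NADPH (final) for 5 min at ~22 deg C, then incubated with compound 15 min before 400 uM selenite. A first-read NADPH fluorescence drop versus no-compound background flagged substrates.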
VDR inhibitor – inhibitors of human vitamin D receptor | P11473 | VDR-SRC2-3 peptide fluorescence polarization, 2 h | Potency, µM, inactives show max response, negative = inhibition, usual class: inhibitors | actives 0.93% (n = 400,000)
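Fluorescence polarization assay of small-molecule disruption of VDR binding to coregulator peptide SRC2-3. Compounds and controls pin-transferred, then read after 2 h incubation at ambient room temperature.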
* marks the source's active call; other numbers are inactive results; [ ] = dose if it differs, or a comment. A selection: hits, their analogues and other compounds. The true share with any hit is near 5.2%. Calls come from the whole dose curve; as a rule, active = well fitted curve in the direction sought with a large enough effect; inconclusive = small, poorly fitted or top-dose-only effect, or another doubt; inactive = no such curve, though single readings can be large; an effect the other way counts as inactive or inconclusive. Unless noted, % is set by controls: 0 for no effect and ±100 for the full control effect; potency is the fitted concentration of half-maximal effect.

For COC(=O)/C=c1/s/c(=C(/C#N)C(=O)N2CCCCC2)n(-c2ccccc2)c1=O the results were Sfp PPTase inh -8%, IDH1 R132H inh 3%, PLK1 PBD inh -13%, TrxR1 inh inconclusive, TrxR1 substrate -20% and VDR inhibitor inconclusive.
`O=C(COC(=O)c1ccc(S(=O)(=O)NCc2ccco2)cc1)Nc1ccccc1OC(F)F` gave Sfp PPTase inh 32µM*, IDH1 R132H inh -2%, PLK1 PBD inh -1%, TrxR1 inh -24%, TrxR1 substrate -2% and VDR inhibitor -4%.
O=c1[nH]c2ccc(Br)cc2c(=O)o1 was read as IDH1 R132H inh 5% and PLK1 PBD inh inconclusive.
Screening Cc1ccc(CNc2nc3ccc(Cl)cc3n3nnnc23)cc1 returned IDH1 R132H inh 0%, TrxR1 inh 16%, TrxR1 substrate 32% and VDR inhibitor -4%.
For O=C(Nc1ccc2c(c1)OCCO2)C(c1ccccc1)n1c(=O)c(-c2ccco2)nc2ccccc21 (stereo not drawn) the results were PLK1 PBD inh -14%.
`O=C(CN1CC[n+]2c(-c3cccs3)csc21)c1ccc(-c2ccccc2)cc1` gave Sfp PPTase inh -14%, IDH1 R132H inh -1%, PLK1 PBD inh -8%, TrxR1 inh -2%[57.1 µM], TrxR1 substrate 1%[57.1 µM] and VDR inhibitor inconclusive.
`CC[C@]12c3[nH]c4cc(CCC(=O)N(C)C)ccc4c3CCN1C(=O)[C@@H](CC(=O)NCCCOC)C[C@@H]2C(=O)N1CCN(C(=O)C2CC2)CC1` gave IDH1 R132H inh -11%, PLK1 PBD inh 21µM*, TrxR1 inh -9%, TrxR1 substrate -4% and VDR inhibitor inconclusive.
For COc1ccc(OC)c(C(C(=O)NC2CCCCC2)N(C(=O)c2snc(C(N)=O)c2N)c2ccccc2OC)c1 (stereo not drawn) the results were Sfp PPTase inh 21%, IDH1 R132H inh -9%, PLK1 PBD inh -14%, TrxR1 inh 24%, TrxR1 substrate 21% and VDR inhibitor 0%.
For COC(=O)CC1=NN(c2ccccc2)C(=O)/C1=C\c1ccc(OC)cc1 the results were Sfp PPTase inh 8%, IDH1 R132H inh -8%, PLK1 PBD inh 2.7µM*, TrxR1 inh -34%, TrxR1 substrate -4% and VDR inhibitor -25%.
For Cc1ccccc1CCNC(=O)C1CCC(=O)N(CCc2cccc(F)c2)C1 (stereo not drawn) the results were Sfp PPTase inh 18%, IDH1 R132H inh -1%, PLK1 PBD inh 30µM*, TrxR1 inh 24%[57.1 µM], TrxR1 substrate 7%[57.1 µM] and VDR inhibitor 1%.
For COc1ccc2c(c1)c1nc3ccccc3nc1n2Cc1ccc(OC(C)C)c(OC)c1 the results were Sfp PPTase inh 14µM*, IDH1 R132H inh 4%, PLK1 PBD inh -10%, TrxR1 inh -15%, TrxR1 substrate -18% and VDR inhibitor -19%.
Screening O=C(CC1SC2=NCCN2C1=O)Nc1ccc(Br)cc1 (stereo not drawn) returned Sfp PPTase inh -5%, IDH1 R132H inh 1%, PLK1 PBD inh 2%, TrxR1 inh 5%, TrxR1 substrate 3%[57.1 µM] and VDR inhibitor -2%.
Screening C[C@H](NC(=O)OC(C)(C)C)C(=O)c1ccco1 returned TrxR1 inh 10% and TrxR1 substrate 2%.
Screening CC#CCN1c2ccccc2[C@]23C[C@@H](C(=O)OC)N(C(=O)CC(C)C)C2=NC(C(=O)OC)=C(C(=O)OC)[C@H]13 returned Sfp PPTase inh 29%.
CC(CCc1ccco1)NC(=O)c1cc2c(-c3ccccc3F)nn(C)c2s1 (stereo not drawn) was read as Sfp PPTase inh 45µM*, IDH1 R132H inh 12%, PLK1 PBD inh -2%, TrxR1 inh -12%, TrxR1 substrate 6% and VDR inhibitor -20%.
For Cc1ccc2c(c1C)-c1c(ccc(C)c1C)C(=O)C2=O the results were IDH1 R132H inh 12%, PLK1 PBD inh 19µM*, TrxR1 inh inconclusive, TrxR1 substrate 45µM* and VDR inhibitor inconclusive.
Screening O=C(O)c1cc(-c2ccc(/C=N/NC(=S)Nc3ccccc3)o2)ccc1Cl returned Sfp PPTase inh 40µM*, IDH1 R132H inh 4%, PLK1 PBD inh inconclusive, TrxR1 inh -32%[57.1 µM], TrxR1 substrate -4%[57.1 µM] and VDR inhibitor -14%.
For Cc1ccc(OCC(=O)N/N=C/C=C/c2ccco2)c(Br)c1 the results were Sfp PPTase inh 50µM*, IDH1 R132H inh -2%, PLK1 PBD inh -19%, TrxR1 inh inconclusive, TrxR1 substrate -12% and VDR inhibitor -26%.
COc1ccc(N2CCN(C(=O)c3ccc4c(c3)NC(=O)C(CSCc3ccc(C)cc3)N4)CC2)cc1 (stereo not drawn) was read as Sfp PPTase inh 40µM*.
Screening COC(=O)c1ccc2nc(-c3ccc(F)cc3)c(Cc3ccc(OC)cc3C)n2c1 returned PLK1 PBD inh -2%.
Screening COc1ccccc1N1CCN(CC(=O)Nc2cc(C)nn2-c2nc(C)cc(C)n2)CC1 returned IDH1 R132H inh 11%, PLK1 PBD inh 3%, TrxR1 inh 2%, TrxR1 substrate 4% and VDR inhibitor 15%.
For COc1cc(C(=O)NNc2nc3cc4c(cc3s2)OCO4)cc(OC)c1OC the results were Sfp PPTase inh 20µM*, IDH1 R132H inh 15%, PLK1 PBD inh 5%, TrxR1 inh -4%[57.1 µM], TrxR1 substrate 4%[57.1 µM] and VDR inhibitor -3%.
Screening CC(=O)c1ccc(NC(=O)CSc2ccc(-c3ccco3)nn2)cc1 returned Sfp PPTase inh 40µM*, IDH1 R132H inh 3%, PLK1 PBD inh -16%, TrxR1 inh inconclusive, TrxR1 substrate -9% and VDR inhibitor -3%.
For O=C(/C=C/c1cccc2ccccc12)c1ccncc1 the results were Sfp PPTase inh 25µM*, IDH1 R132H inh -13%, PLK1 PBD inh inconclusive, TrxR1 inh inconclusive, TrxR1 substrate -3% and VDR inhibitor 14µM*.
O=C(O)CCCC(=O)Nc1ccc(OCc2nc3ccccc3s2)cc1 was read as Sfp PPTase inh 8.9µM*, IDH1 R132H inh 23%, PLK1 PBD inh 4.2µM*, TrxR1 inh -12%, TrxR1 substrate -4% and VDR inhibitor inconclusive.
Screening O=C(NCc1ccccc1)c1cc2ccc(O)cc2oc1=O returned Sfp PPTase inh -1%, IDH1 R132H inh 6%, PLK1 PBD inh 19µM*, TrxR1 inh -100%, TrxR1 substrate inactive and VDR inhibitor inconclusive.
`Cc1ccc(-c2cc(C(=O)OCC(=O)N(C)C3CCS(=O)(=O)C3)c3ccccc3n2)c(C)c1` (stereo not drawn) gave Sfp PPTase inh 3%, IDH1 R132H inh 2%, PLK1 PBD inh -5%, TrxR1 inh 11%[57.1 µM], TrxR1 substrate 4%[57.1 µM] and VDR inhibitor -25%.
